Measured values as given in PubChem BioAssay AID1063 (University of Pittsburgh Molecular Library Screening Center, 2008).
Hit rate of the full screen: of about 200,000 compounds, about 18,000 (9%) were called active. No stated cut-off is given here; in the data, active means inhibition above about 50%; inactive means the rest. Only a selection was taken, and actives are over-represented in it overall.

Assay: antileishmanial activity against promastigotes – primary screen (AID 1063);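 further: promastigotes grown with compound for 44 hours at 28 °C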
Conditions: Leishmania major promastigotes, resazurin fluorescence viability; at 10 µM; active compounds read high

Row | Compound | inhibition
1 | O=C(c1ccc2c(c1)C(=O)N(c1ccc(Cl)cc1)C2=O)N1CCN(c2ccccn2)CC1 | -5.18% (inactive)
2 | Cc1c(Cl)cccc1NC(=S)NCc1ccc2c(c1)OCO2 | 81.5% (active)
3 | O=C(CN1CCOCC1)Nc1c(Cl)cc(Cl)cc1Cl | -3.49% (inactive)
4 | COc1ccc(CCNC(=O)CN(c2ccccc2)S(C)(=O)=O)cc1OC | -7.09% (inactive)
5 | COc1ccc(-c2nn(-c3ccccc3)cc2/C=N/Nc2ccccn2)cc1OC | 27.8% (inactive)
6 | Cc1cccc(C)c1OCC(O)CN1CCCCC1 (stereo not drawn) | -0.13% (inactive)
7 | O=C1CCCC2=C1C(c1cccs1)CC(=O)N2c1ccc(F)cc1 (stereo not drawn) | 4.07% (inactive)
8 | CCc1nnc(NS(=O)(=O)c2ccc(N=Cc3c(C)[nH]n(-c4ccc(C)cc4)c3=O)cc2)s1 | -3.52% (inactive)
9 | COc1ccc(S(=O)(=O)Nc2cccnc2)c(Cl)c1Cl | 1.47% (inactive)
10 | O=C(Nc1ccccc1C(=O)N1CCCCCC1)c1ccccc1Cl | 4.51% (inactive)
11 | COCCN(CCOC)S(=O)(=O)c1ccc(/C(O)=C(\C#N)c2nc3ccccc3[nH]2)cc1 | 1.17% (inactive)
12 | COc1ccc(N2CCN(C(=O)C3CCN(S(=O)(=O)c4ccc(C)cc4)CC3)CC2)cc1 | 7.36% (inactive)
13 | CCN(CC)CCOC(=O)c1ccc(NC(=O)CNC(=O)c2ccccc2)cc1 | -0.48% (inactive)
14 | Brc1ccc(C2CC(c3ccccc3)=Nc3ccccc3N2)cc1 (stereo not drawn) | 27.2% (inactive)
15 | Cc1nnc(SCC(=O)N/N=C/c2cn(-c3ccccc3)nc2-c2ccc(F)cc2)n1-c1ccccc1 | -0.75% (inactive)
16 | CC1(C)CC(CC(=O)O)C(=O)O1 (stereo not drawn) | -2.75% (inactive)
17 | c1ccc2c(NCC3CCCO3)nc(-c3ccncc3)nc2c1 (stereo not drawn) | 3.5% (inactive)
18 | CC(=O)Oc1ccc(C(=O)Nc2nccs2)cc1 | -7.34% (inactive)
19 | O=C(N/N=C/c1ccc(O)cc1)/C(=C/c1ccc([N+](=O)[O-])cc1)NC(=O)c1ccccc1 | -2.54% (inactive)
20 | CCSC1=NCCN1S(=O)(=O)c1ccc(F)cc1 | -0.73% (inactive)
21 | Cc1cccc(N=Nc2c(C)[nH]n(-c3ccccc3)c2=O)c1 | -1.61% (inactive)
22 | CCc1ccccc1NC(=O)CN(c1ccc(OC)cc1OC)S(=O)(=O)c1ccccc1[N+](=O)[O-] | 27.7% (inactive)
23 | O=C(COC(=O)c1ccccc1F)Nc1cc(S(=O)(=O)N2CCOCC2)ccc1N1CCCC1 | 5.17% (inactive)
24 | COC(=O)C1C(=O)NCC1c1ccc(C)cc1 (stereo not drawn) | 6.72% (inactive)

Row | Compound | inhibition
25 | COc1cccc(NC(=O)CS(=O)(=O)c2cn(CC(=O)N3CCOCC3)c3ccccc23)c1 | -7.03% (inactive)
26 | O=[N+]([O-])c1cccc(Nc2c3ccccc3nc3ccccc23)c1 | 69.1% (active)
27 | Cc1ccc2cc(CN(c3ccc(C)c(C)c3)S(C)(=O)=O)c(=O)[nH]c2c1 | 9.29% (inactive)
28 | CC(C)CCNC(=O)Cn1c(=O)oc2cc(S(=O)(=O)N3CC(C)CC(C)C3)ccc21 (stereo not drawn) | -10.9% (inactive)
29 | S=C(NCc1cccs1)Nc1ccc(Cl)cc1 | 10.1% (inactive)
30 | CCn1c(COc2ccccc2)nnc1SCC(=O)NCc1ccco1 | -5.1% (inactive)
31 | CCOc1ccc(N2CC(C(=O)NCCN3C(=O)S/C(=C\c4cccnc4)C3=O)CC2=O)cc1 (stereo not drawn) | -4.79% (inactive)
32 | CC(=O)O[C@]1(C(C)=O)CC[C@H]2[C@@H]3C=C(C)C4=CC(=O)CC[C@]4(C)[C@H]3CC[C@@]21C | 69.8% (active)
33 | COc1cccc(CNC(=O)CCC2CCCN(C(=O)c3cc(C)[nH]n3)C2)c1 (stereo not drawn) | -7.13% (inactive)
34 | COc1ccc(Cl)cc1NC(=O)C(C)N1CCc2ccccc21 (stereo not drawn) | 16.9% (inactive)
35 | O=C(CNCc1ccco1)Nc1cc(S(=O)(=O)N2CCOCC2)ccc1N1CCCC1 | -1.86% (inactive)
36 | Cc1ccc(OCCCCN2CCCCC2)c(Br)c1 | 97.8% (active)
37 | CCC(C(=O)Nc1ccc(C(C)C)cc1)c1ccccc1 (stereo not drawn) | -1.77% (inactive)
38 | CC(=O)N/N=C(\C)c1ccc(Br)cc1Br | -4.52% (inactive)
39 | COc1ccc(OC)c(NC(=S)N2CCc3ccccc3C2)c1 | 5.86% (inactive)
40 | CCN(CC)c1ccc2c(Nc3ccccc3)c(C=O)c(=O)oc2c1 | -4.13% (inactive)
41 | CC1=NNC(=O)C1CCC(=O)N/N=C\c1cccc(Cl)c1 (stereo not drawn) | 0.75% (inactive)
42 | Cc1ccc(S(=O)(=O)N(C)CC(=O)OCC(=O)N2CC(=O)Nc3ccccc32)cc1 | 0.63% (inactive)
43 | NS(=O)(=O)c1cccc(NC(=O)COC(=O)/C=C/c2ccco2)c1 | -5.99% (inactive)
44 | O=C(NCc1ccccn1)c1cc(Br)ccc1Cl | 17.5% (inactive)
45 | COc1ccc(-c2nnc(SCC(=O)c3ccc4c(c3)OCCO4)o2)cc1 | -4.95% (inactive)
46 | CCC(C)N(C(=O)COC(=O)C1C(C(=O)OC)=C(C)NC(C)=C1C(=O)OC)C1CCS(=O)(=O)C1 (stereo not drawn) | -3.21% (inactive)
47 | CN(Cc1ccccn1)Cc1nc(-c2ccc(Cl)cc2)no1 | -2.18% (inactive)
48 | Cc1ccc(-c2csc(NC(=O)c3cnccn3)n2)cc1C | -7.05% (inactive)

Row | Compound | inhibition
49 | S=c1[nH]nc(-c2cccs2)n1/N=C/c1cccs1 | -14.7% (inactive)
50 | CCCCN(C)C(=O)c1ccc2c(c1)N(CC)C(=O)c1ccccc1S2(=O)=O | -6.56% (inactive)
51 | O=C(CN1CCN(c2nc(-c3ccccc3)cs2)CC1)NCc1ccc2c(c1)OCO2 | 1.96% (inactive)
52 | CSc1ccc(S(=O)(=O)NC2CCCCC2)cc1 | -2.31% (inactive)
53 | COC(=O)Cc1ccc(OCC(=O)Nc2ccc(OC(F)(F)F)cc2)cc1 | 54.1% (active)
54 | COc1cc(/C=C2\SC(=S)N(Nc3ncc(C(F)(F)F)cc3Cl)C2=O)cc(OC)c1OC | -11.1% (inactive)
55 | Cc1cccc(C)c1OCC(=O)NC(Cc1c[nH]c2ccccc12)C(=O)O (stereo not drawn) | -3.57% (inactive)
56 | CCOC(=O)C1=C(C)N=C2c3ccccc3C(=O)C2C1c1ccc(Br)cc1 (stereo not drawn) | 99.4% (active)
57 | CN1/C(=C\C=C2\N=C(c3ccc(F)cc3)OC2=O)C(C)(C)c2ccccc21 | 63.4% (active)
58 | COc1ccc(N2CCN(CCCNC(=O)C3CCN(S(=O)(=O)N4CCOCC4)CC3)CC2)cc1 | -4.04% (inactive)
59 | CCOC(=O)C1(Cc2cccc(OC)c2)CCN(C(C)COC)CC1 (stereo not drawn) | 2.55% (inactive)
60 | Cn1c(-c2ccc(F)cc2)cnc1SCC(=O)NNC(=O)Cc1ccccc1 | 0.35% (inactive)
61 | Cc1ccccc1OCCC(=O)OCC(=O)NC(C)c1ccccc1 (stereo not drawn) | 1.48% (inactive)
62 | COc1cccc(-c2cc(C(=O)N/N=C/c3ccc(OC)c(COC(C)=O)c3)c3ccccc3n2)c1 | 10.4% (inactive)
63 | COc1ccc([N+](=O)[O-])cc1N(CC(O)Cn1nnc2ccccc21)S(=O)(=O)c1ccc(C)cc1 (stereo not drawn) | 99% (active)
64 | C=CCN(C(=O)c1cc(C)cc(C)c1)C1(C(=O)Nc2ccccc2)CCN(C(C)C)CC1 | 6.23% (inactive)
65 | CCc1cc(CNC(=O)CC2C(=O)NCCN2CC2CCCCC2)on1 (stereo not drawn) | -6.55% (inactive)
66 | COc1cc(S(=O)(=O)N(Cc2cccs2)C2CC2)ccc1-n1cnnn1 | 99.8% (active)
67 | CN(C(=O)CSc1nc(C2CC2)nc2ccccc12)c1nc(-c2ccccc2)cs1 | 54.6% (active)
68 | CCN(CC)c1ccc(/C=N/Nc2nc(C)cc(=O)[nH]2)cc1 | -1.36% (inactive)
69 | N#Cc1ccc(C(c2nnnn2CCc2ccccc2)N2CCCCCC2)cc1 (stereo not drawn) | 16.3% (inactive)
70 | COc1ccc(NC(=O)c2ccccc2[N+](=O)[O-])cc1OC | 59.4% (active)
71 | CCC(C)(C)NC(=O)CN(C(=O)C(=O)Nc1ccc2c(c1)OCCO2)C(C)(C)CC | 9.2% (inactive)
72 | O=C(CN1C(=O)/C(=C\c2ccc(C(F)(F)F)cc2)Sc2ccccc21)NCc1ccco1 | 95.1% (active)

Row | Compound | inhibition
73 | Cc1cc(C)c(C(N)=O)c(Cl)n1 | -12.9% (inactive)
74 | O=C(CSc1ccc([N+](=O)[O-])cn1)Nc1ccc(N2CCOCC2)c(Cl)c1 | 8.08% (inactive)
75 | CCC1CO/C(=C(\C(=C(Cl)Cl)N2CCOCC2)[N+](=O)[O-])N1 (stereo not drawn) | -6.26% (inactive)
76 | O=C(Nc1nc2cc3c(cc2s1)OCCO3)c1cccc(S(=O)(=O)N2CCOCC2)c1 | 99.1% (active)
77 | CN(C)c1ccc(/C=N/NC(=O)C(O)c2ccc(Br)cc2)cc1 (stereo not drawn) | 4.17% (inactive)
78 | COc1ccccc1/C=N\Nc1cc(C)nc(-n2nc(C)cc2C)n1 | 98.9% (active)
79 | Cc1nnc(SCc2cccc(Cl)c2)n(N)c1=O | 9.66% (inactive)
80 | CCOC(=O)C1=C(C)NC(SC)=NC1c1ccccc1 (stereo not drawn) | 8.85% (inactive)
81 | O=C(COC(=O)c1n[nH]c2ccccc12)NCc1ccccc1 | 3.11% (inactive)
82 | O=C(c1nnc(-c2ccc(Cl)cc2)o1)C1CCCC1 | -8.13% (inactive)
83 | Cc1ccccc1CN1C[C@@H]2C[C@@H](c3ccc4nsnc4c3)N3CCC[C@@]23C1=O | 78.4% (active)
84 | COc1ccc2c(c1)C(c1cccs1)=NNC(c1cccnc1)=N2 | 23.7% (inactive)
85 | Cc1cccc(N=C2NC(=O)/C(=C/c3cn(C)c4ccccc34)S2)c1 | 10.8% (inactive)
86 | Cc1cc(C(=O)CCl)c(C)n1CC1COc2ccccc2O1 (stereo not drawn) | 101% (active)
87 | CCC1CCCCN1CCCNC(=O)C1CCC(Cn2c(=O)[nH]c3ccccc3c2=O)CC1 (stereo not drawn) | -4.5% (inactive)
88 | COC(=O)CN1C(=S)N(c2ccccc2)C(=O)C1CC(=O)Nc1ccc(Cl)cc1 (stereo not drawn) | 50.4% (active)
89 | COCCNC(=S)Nc1cc(S(=O)(=O)N2CCOCC2)ccc1N1CCCCC1 | -2.67% (inactive)
90 | O=C(Nc1ccc2c(c1)CCC2)c1cccc(S(=O)(=O)Nc2ccccc2Cl)c1 | 95.5% (active)
91 | CCOc1ccc(N(CC(=O)NCCc2ccc(OC)cc2)S(C)(=O)=O)cc1 | -6.74% (inactive)
92 | CCOC(=O)C1=C(CN2CCc3ccccc32)NC(=O)NC1c1ccc(Cl)cc1 (stereo not drawn) | 55.5% (active)
93 | CN(C)S(=O)(=O)Oc1ccccc1C(=O)Nc1ccccc1Cl | 3.48% (inactive)
